Here are results for eight molecules from PubChem BioAssay (NCI).

Compounds without any hit were thinned out: in the full panel of roughly 83,000, 20% have a hit.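 In brief: 96-well plates, 48 h treatment, single concentration, percent growth endpoint.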 A number with no mark means an inactive call. Activity calls are given as the source filed them. The calls were made as follows: active = growth percent below 10; inactive = the rest.

What all share (test): NCI-60 one-dose screen, 48 h (100 = growth as untreated, 0 = no growth, -100 = all killed)
For one test, the system named is HCT-15 colon. As to conditions: 10 µM unless noted.
Another test has as its system HT29 colon. As to conditions: 10 µM unless noted.
A further test has as its system SNB-19 CNS. Particulars: 10 µM unless noted.
Another test concerns U251 CNS. As to conditions: 10 µM unless noted.
For a further test, the system named is PC-3 prostate. Particulars: 10 µM unless noted.
The test system of the next test is SK-MEL-5 melanoma. Particulars: 10 µM unless noted.
In a further test the test system is UACC-62 melanoma. As to conditions: 10 µM unless noted.
Another test relates to LOX IMVI melanoma. As to conditions: 10 µM.
A further test deals with SK-MEL-28 melanoma. Particulars: 10 µM unless noted.
In another test the test system is SK-MEL-2 melanoma. As to conditions: 10 µM unless noted.
The subject of the next test is EKVX NSCLC. As to conditions: 10 µM unless noted.
Another test has as its system SN12C renal. Particulars: 10 µM unless noted.
Another test relates to UO-31 renal. As to conditions: 10 µM unless noted.
The subject of a further test is TK-10 renal. Particulars: 10 µM unless noted.
A further test concerns ACHN renal. Particulars: 10 µM unless noted.
For the next test, the system named is CAKI-1 renal. As to conditions: 10 µM unless noted.
Another test relates to A498 renal. As to conditions: 10 µM unless noted.
In another test the test system is CCRF-CEM leukemia. Particulars: 10 µM unless noted.
A further test relates to MOLT-4 leukemia. Particulars: 10 µM unless noted.
Another test has as its system SNB-75 CNS. Particulars: 10 µM unless noted.

Take `CN1C(=O)/C(=C/c2ccc(C(=O)Nc3ncc(Cc4ccc(Cl)cc4Cl)s3)cc2)SC1=S`: the growth is 25.7% with HCT-15 colon; 19.7% with HT29 colon; 66.6% in the test with SNB-19 CNS; 72.7% with U251 CNS; 38.9% in the test with PC-3 prostate; 17.1% in the test on SK-MEL-5 melanoma. Further, the growth is 8.83% (active) in the test with UACC-62 melanoma; 29.7% with LOX IMVI melanoma; 41% in the test on SK-MEL-28 melanoma; 19.7% in the test with SK-MEL-2 melanoma; 63% in the test with EKVX NSCLC; 36.1% in the test on SN12C renal. The growth is 40.4% in the test on UO-31 renal; 71.4% with TK-10 renal; 31.3% with ACHN renal; 30.1% with CAKI-1 renal; 87.6% in the test on A498 renal; 40.2% in the test with CCRF-CEM leukemia. In addition, the growth with MOLT-4 leukemia is 31.1%.

Turning to `CCC(C)(C)c1ccc(OCCCCCCN2CCN(c3ccncc3)CC2)cc1`, the growth in the test with HCT-15 colon is -55.5% (active); with HT29 colon, -39.8% (active); in the test with SNB-75 CNS it was 69.6%; in the test on PC-3 prostate, -4.93% (active); in the test on SK-MEL-5 melanoma, -99.2% (active); in the test with UACC-62 melanoma, -48% (active). Further, the growth was -96.8% (active) in the test with LOX IMVI melanoma; -18.9% (active) in the test on SK-MEL-28 melanoma; 71.6% with SK-MEL-2 melanoma; 6.51% (active) in the test on EKVX NSCLC; 28.2% with UO-31 renal; 65.2% with TK-10 renal. In addition, the growth in the test with ACHN renal is 48.3%; in the test with CAKI-1 renal, 17.5%; in the test with A498 renal, 66.1%; in the test on CCRF-CEM leukemia, -23.4% (active); in the test with MOLT-4 leukemia, -23.5% (active).

For the molecule `COc1ccc(-c2ccc(SCC(=O)NCCc3ccc(S(N)(=O)=O)cc3)nn2)cc1`, the growth with HCT-15 colon is 110%; with HT29 colon it was 96.5%; in the test with SNB-19 CNS, 77.4%; in the test on U251 CNS it was 91.1%; in the test with PC-3 prostate, 81.8%; with SK-MEL-5 melanoma it was 52.9%. The growth in the test with UACC-62 melanoma was 75.8%; in the test on LOX IMVI melanoma, 89.1%; in the test on SK-MEL-28 melanoma it was 89.1%; with SK-MEL-2 melanoma, 79.8%; with EKVX NSCLC, 93.9%; in the test with SN12C renal it was 87.3%. Further, the growth is 76.8% in the test with UO-31 renal; 87.9% with TK-10 renal; 89.3% in the test with ACHN renal; 90.6% in the test on CAKI-1 renal; 123% with A498 renal; 68.2% in the test on MOLT-4 leukemia.

Take `CN(C)CCCNC(=O)c1cc(NC(=O)c2cc(NC(=O)c3ccc(/C=C/c4ccccc4)cc3)cn2C)cn1C`: the growth in the test on HCT-15 colon was 44.3%; in the test with HT29 colon it was 2.73% (active); in the test on SNB-19 CNS, 78%; in the test on U251 CNS, -14.9% (active); in the test with PC-3 prostate, 46.6%; in the test with SK-MEL-5 melanoma, 40.3%. The growth in the test on UACC-62 melanoma is 10.1%; in the test with LOX IMVI melanoma, -86.1% (active); in the test with SK-MEL-28 melanoma it was 60.2%; in the test with SK-MEL-2 melanoma, 60.6%; in the test with EKVX NSCLC it was 66.9%; in the test on SN12C renal it was 49.3%. The growth in the test with UO-31 renal is 66.6%; in the test on TK-10 renal, 83.7%; with ACHN renal, 40.3%; in the test on CAKI-1 renal, 34.7%; in the test with A498 renal it was 103%; in the test on CCRF-CEM leukemia, 22.9%. In addition, the growth in the test on MOLT-4 leukemia was -5.97% (active).

As to `CC12CC[C@@H]3[C@]4(C)COC(c5cn[nH]c5-c5cccc(Cl)c5)O[C@@H]4CC[C@@]3(C)[C@@H]1CC(C1=CCOC1=O)O2` (some centres undefined), the growth in the test with HCT-15 colon is 35.1%; in the test with HT29 colon, 28%; with SNB-19 CNS it was 56.8%; with U251 CNS, 38.6%; with PC-3 prostate it was 12.6%; in the test with SK-MEL-5 melanoma, 8.92% (active). In addition, the growth in the test on UACC-62 melanoma was 26.9%; in the test with LOX IMVI melanoma, 40.3%; in the test on SK-MEL-28 melanoma it was 36.3%; in the test with SK-MEL-2 melanoma, 42.4%; in the test with EKVX NSCLC, 26%; in the test with SN12C renal, 47.9%. The growth in the test with UO-31 renal was 16.4%; with TK-10 renal it was 45.9%; in the test on ACHN renal, 31.3%; with CAKI-1 renal, 45.6%; with A498 renal it was 73.6%; in the test on CCRF-CEM leukemia it was 25.5%. Moreover, the growth in the test on MOLT-4 leukemia was 12.4%.

Consider `COc1ccccc1C(=O)NN1C(=O)/C(=C/C2=Cc3ccccc3OC2)SC1=S`, for which the growth is 114% with HCT-15 colon; 110% with HT29 colon; 97.6% in the test with SNB-19 CNS; 101% in the test on U251 CNS; 91.2% with PC-3 prostate; 104% in the test on SK-MEL-5 melanoma. In addition, the growth with UACC-62 melanoma was 91.8%; with LOX IMVI melanoma it was 94%; with SK-MEL-28 melanoma, 109%; with SK-MEL-2 melanoma it was 109%; in the test with EKVX NSCLC it was 105%; with SN12C renal it was 104%. The growth with UO-31 renal is 74%; in the test on TK-10 renal it was 124%; with ACHN renal, 103%; in the test on CAKI-1 renal, 45.5%; with A498 renal, 134%; in the test with CCRF-CEM leukemia, 93.7%. Moreover, the growth with MOLT-4 leukemia is 100%.

Consider `Cc1sc2c(c1C)C(c1ccc(Cl)cc1)=N[C@@H](CC(=O)NCCCCCNC(=O)COc1ccc(C3CCC(=O)NC3=O)cc1)c1nnc(C)n1-2` (some centres undefined), for which the growth in the test on HCT-15 colon was 33%; in the test with HT29 colon it was 13%; with SNB-19 CNS it was 23.8%; in the test on U251 CNS, 45.2%; in the test with PC-3 prostate, 11.3%; in the test on SK-MEL-5 melanoma it was -13.4% (active). In addition, the growth was 3.07% (active) with UACC-62 melanoma; 11.3% with LOX IMVI melanoma; 48.3% in the test with SK-MEL-28 melanoma; 13.4% with SK-MEL-2 melanoma; 29.5% in the test on EKVX NSCLC; 18.7% with SN12C renal. Further, the growth with UO-31 renal is 27.8%; with TK-10 renal, 5.57% (active); in the test with ACHN renal, 44%; in the test on CAKI-1 renal it was 16.4%; in the test with A498 renal, 48.4%; with CCRF-CEM leukemia it was 49.2%. For the same molecule, the growth with MOLT-4 leukemia is 16.4%.

Take `CCOC(=O)c1ccc(Nc2nc(NN)nc(-c3ccc(F)cc3)c2C#N)cc1`: the growth in the test with HCT-15 colon is 109%; in the test with HT29 colon, 97.6%; with SNB-19 CNS, 100%; in the test on U251 CNS it was 115%; with PC-3 prostate, 103%; in the test on SK-MEL-5 melanoma, 102%. Also, the growth was 91.3% in the test on UACC-62 melanoma; 112% in the test on LOX IMVI melanoma; 109% with SK-MEL-28 melanoma; 115% in the test on SK-MEL-2 melanoma; 120% in the test on EKVX NSCLC; 103% in the test on SN12C renal. Moreover, the growth with UO-31 renal was 88.3%; with TK-10 renal it was 104%; in the test with ACHN renal, 103%; in the test on CAKI-1 renal it was 108%; in the test with A498 renal, 101%; in the test on CCRF-CEM leukemia, 91.9%. For the same molecule, the growth in the test with MOLT-4 leukemia is 89.8%.
